The record followed here is ChEMBL document CHEMBL3433997, “St. Jude Leishmania screening dataset” (2016).

SMILES strings stand for the structures. “And” between values parts separate entries of the source, which are not always exact repeats. Equal entries are not always repeated.

Assay type in all cases: functional
In test [1] the target is Solute carrier family 2, facilitated glucose transporter member 1 (Homo sapiens) (UniProt P11166). Nature of the test: ST_JUDE_LEISH: Cytotoxicity at 2uM final concentration against transgenic Leishmania Mexicana promastigotes LmGLUT1 that are glucose transport deficient and complemented with the human glucose transporter GLUT1. Activity is measured by DNA content using SYBR green in vitro.
Solute carrier family 2, facilitated glucose transporter member 1 (Homo sapiens), sequence (P11166 whole entry): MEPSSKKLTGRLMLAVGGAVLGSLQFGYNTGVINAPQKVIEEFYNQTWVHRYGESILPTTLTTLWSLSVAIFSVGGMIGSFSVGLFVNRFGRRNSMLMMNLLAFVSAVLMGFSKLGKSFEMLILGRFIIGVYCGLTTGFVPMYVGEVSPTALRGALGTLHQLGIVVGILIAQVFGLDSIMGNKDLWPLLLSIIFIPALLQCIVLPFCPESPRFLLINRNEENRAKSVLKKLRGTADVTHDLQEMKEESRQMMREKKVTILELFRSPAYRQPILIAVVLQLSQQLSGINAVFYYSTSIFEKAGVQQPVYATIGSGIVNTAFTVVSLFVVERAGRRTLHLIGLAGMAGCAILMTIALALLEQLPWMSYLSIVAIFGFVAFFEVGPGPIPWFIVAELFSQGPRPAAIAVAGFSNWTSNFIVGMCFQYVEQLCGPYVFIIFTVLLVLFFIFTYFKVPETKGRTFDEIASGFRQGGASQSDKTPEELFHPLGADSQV

For test [2], the target named is Hexose transporter 1 (Plasmodium falciparum) (UniProt O97467). Kind of test: ST_JUDE_LEISH: Cytotoxicity at 2uM final concentration against transgenic Leishmania Mexicana promastigotes LmPfHT that are glucose transport deficient and complemented with the Plasmodium falciparum hexose transporter. Activity is measured by DNA content using SYBR green in vitro.
The target in test [3] is Glucose transporter (Leishmania mexicana) (UniProt O61059). Nature of the test: ST_JUDE_LEISH: Cytotoxicity at 2uM final concentration against transgenic Leishmania Mexicana promastigotes LmGT2 that are glucose transport deficient and complemented with the L. Mexicana glucose transporter 2. Activity is measured by DNA content using SYBR green in vitro.

As usually defined, the inhibition is the relative decrease from the control value, in per cent.

Turning to `CCC(=C(CC)c1ccc(O)c(CNC2CCCCC2)c1)c1ccc(O)c(CNC2CCCCC2)c1`, the inhibition in test [1] was 23.6%; in test [2], 8.98%; in test [3] it was -1.26%.

Take `CN(C)CCNCc1cccc(-c2cccc(-c3nc4ccccc4[nH]3)c2)c1`: the inhibition in test [1] worked out at 2.56%; in test [2], 2.66%; in test [3], 1.85%.

For `COc1cc2nc(N3CCC(c4ccccc4)CC3)nc(NCc3ccc(=O)[nH]c3)c2cc1OC`, the values for the inhibition in test [1], in test [2] and in test [3] were 1.44%, 1.5% and 1.6%, respectively.

Consider `O=C(Nc1ccccc1Br)c1cn(-c2ccccc2)nc1-c1cccc([N+](=O)[O-])c1`, for which the values for the inhibition in test [1], in test [2] and in test [3] were 10.6%, 10.4% and 8.93%, respectively.

Turning to `CC(C)C1C(O)=C(c2ccc3ccccc3c2)C(=O)N1Cc1cccc(F)c1` (centres undefined), the inhibition was determined as 6.97% in test [1], 7.53% in test [2] and 8.55% in test [3].

`O=C(/C=C/c1ccc(Cl)c(Cl)c1)NCC(CCCN1CCC(c2c[nH]c3ccccc23)CC1)c1ccccc1` (centres undefined): the inhibition in test [1] was 3.06%; in test [2] it was -1.36%; in test [3], 2.05%.

For `CCCCCN1CCCN(Cc2cccc(NC(=O)c3ccc(-c4ccccc4)cc3)c2)CC1`, the inhibition is -0.68% in test [1], -0.99% in test [2] and 2.3% in test [3].

Regarding `CCCCC(N)COc1cccc2c(-c3ccncc3)c(-c3cccc(NC(=O)Nc4ccccc4)c3)nn12` (centres undefined), the inhibition in test [1] stood at 3.39%; in test [2], 2.13%; in test [3], 2.8%.

In the case of `CCC(C)OC(=O)C1=C(C)NC2=C(C(=O)CC(c3ccc(OC)c(OC)c3)C2)C1c1ccc(O)cc1` (centres undefined), the inhibition in test [1] was 3.25%; in test [2], 1.77%; in test [3], 1.8%.

Regarding `CN1CCN(c2ccnc3ccc(NC(=O)N(C)c4ccc(Cl)c(Cl)c4)cc23)CC1`, the inhibition in test [1] is -0.11%; in test [2] it was 0.31%; in test [3] it was 1.72%.

In the case of `COc1ccc(CN2CCC(N3CC(c4ccccc4)(c4ccccc4)OCC3=O)C2)c(O)c1` (centres undefined), the figures for the inhibition in test [1], in test [2] and in test [3] were -1.54%, -0.28% and -1.56%, respectively.

Regarding `CN(/N=C/c1ccc(Cl)cc1)c1nc(NCCc2ccc(O)cc2)nc(N2CCNCC2)n1`, the inhibition in test [1] was 7.69%; in test [2] it was 6.81%; in test [3] it was 6.34%.

Take `Fc1ccc(C(OCC2CCCN(Cc3cccc4cccnc34)C2)c2ccc(F)cc2)cc1` (centres undefined): the inhibition was 2.49% in test [1], 0.62% in test [2] and -2.6% in test [3].

Take `CCCCc1ccc(C(=O)Nc2ccc3nc(N4CCN(CC)CC4)cc(C)c3c2)cc1`: the inhibition in test [1] is -2.18%; in test [2], -0.16%; in test [3], -1.24%.

For the compound `Cc1[nH]c2ccc(C#N)cc2c(=O)c1Br`, the inhibition in test [1] stood at 2.13%; in test [2], 1.62%; in test [3], 1.31%.

Regarding `CC(C)N1CCC(N(Cc2ccc(-c3ccc(C(F)(F)F)cc3)cc2)C(=O)Cn2c(CCc3cccc(F)c3F)nc(=O)c3cccnc32)CC1`, the inhibition in test [1] was found to be 2.74%; in test [2], 1.97%; in test [3] it was 0.94%.

Regarding `Cc1nc(N)nc(N)c1OCCCCCCOc1ccccc1`, the inhibition in test [1] was 2.38%; in test [2], 4.83%; in test [3], -0.89%.

Take `Cc1cccc2nc(-c3cccc(-c4ccc(NC(=O)NCc5cccc(F)c5)cc4)c3)[nH]c12`: the inhibition is -1.1% in test [1], 1.21% in test [2] and 0.25% in test [3].

In the case of `Cc1nc2nc(N)nc(N)c2c(C)c1Cc1cccc(F)c1`, the inhibition in test [1] came out at 2.65%; in test [2], 1.14%; in test [3], 0.65%.

As for `Cc1cc(NCCc2ccccc2)nc(NC(=N)Nc2ccc(Cl)cc2)n1`, the inhibition in test [1] is 0.08%; in test [2] it was 2.1%; in test [3], -1.21%.

Regarding `CC(=O)c1ccccc1C(=O)N1CCOc2ccc(C(O)C(c3ccccc3)c3ccccc3)cc2C1` (centres undefined), the inhibition in test [1] was 0.04%; in test [2] it was -1.21%; in test [3], -1.21%.

For the compound `CCCc1nc2c(N3CCCN(C(=O)NC4CCCCC4)CC3)cccc2n1Cc1ccccn1`, the values for the inhibition in test [1], in test [2] and in test [3] were -2%, -1.61% and -1.29%, respectively.

As to `COc1ccc(CNCc2cccc(-c3ccc(-c4nc5cc(C(F)(F)F)ccc5[nH]4)cc3)c2)cc1`, the inhibition in test [1] worked out at 7.79%; in test [2], 6.65%; in test [3] it was 6%.

As for `NC1CCCN(Cc2ccc(-c3cccc(-c4nc5ccccc5[nH]4)c3)cc2)C1` (centres undefined), the inhibition in test [1] was found to be 3.53%; in test [2] it was 4.34%; in test [3], 4.25%.

As to `COc1cccc(CCc2c(CCNCCCCCCNCCc3ccccc3)ccc(OC)c2OC)c1`, the inhibition in test [1] worked out at 93%; in test [2], 102%; in test [3] it was 106%.

As to `C=CCn1c(SCC(=O)Nc2cc(Cl)ccc2Cl)nc2sc(C)cc2c1=O`, the inhibition amounted to 1.86% in test [1], 0.95% in test [2] and 0.76% in test [3].

Regarding `CN1CCN(c2ccnc3ccc(NC(=O)Nc4cccc5c(C#N)cccc45)cc23)CC1`, the values for the inhibition in test [1], in test [2] and in test [3] were 2.25%, 2.35% and 2.75%, respectively.

For the compound `CN(CCS(C)(=O)=O)Cc1ccc(-c2ccc3ncnc(Nc4ccc(OCc5cccc(F)c5)c(Cl)c4)c3c2)o1`, the inhibition is 2.97% in test [1], 0.92% in test [2] and -0.85% in test [3].

Turning to `CN(C)CCCc1cc2c(cc1Cl)CCN2C(=O)Nc1ccc(-c2ccncc2)c2ccccc12`, the inhibition was -2.58% in test [1], -1.62% in test [2] and -3.5% in test [3].

Take `Cc1nc2c(c(O)c1Cl)-c1ccc(Oc3cccc(C(F)(F)F)c3)cc1C2=O`: the inhibition is 2.13% and 1.44% in test [1]; 2.5% and 1.39% in test [2]; 1.75% and 2.09% in test [3].

Take `Cc1nc(C)c(-c2ccc(Oc3cc(Cl)cc(Cl)c3)cc2)c(O)c1Cl`: the inhibition was 2.68% in test [1], 3.03% in test [2] and 0.49% in test [3].

On to `CC(CCON1C(N)=NC(N)=NC1(C)C)c1ccc(Cl)c(Cl)c1` (centres undefined), for which the inhibition in test [1] was 26.6%; in test [2], 41.4%; in test [3], 27.7%.

As to `N=C(N)c1nc2ccccc2s1`, the inhibition in test [1] is 1.87%; in test [2] it was 1.89%; in test [3], 2.04%.
